Whole data set: some 33,000 sequences, median “E-score (-0.5 to 0.5)” near -0.0014, cut for the highest 2% near 0.25. Shown is part of a subset that was picked to be rich in the highest values.
target: T1, Cad1 (UniProt P24813); experiment: PBM E-score (8-mer binding enrichment) (E-score (-0.5 to 0.5)); higher = stronger / more preferred TF binding; conditions: protein concentration: 100 nM; construct: GST-full length
T1 sequence: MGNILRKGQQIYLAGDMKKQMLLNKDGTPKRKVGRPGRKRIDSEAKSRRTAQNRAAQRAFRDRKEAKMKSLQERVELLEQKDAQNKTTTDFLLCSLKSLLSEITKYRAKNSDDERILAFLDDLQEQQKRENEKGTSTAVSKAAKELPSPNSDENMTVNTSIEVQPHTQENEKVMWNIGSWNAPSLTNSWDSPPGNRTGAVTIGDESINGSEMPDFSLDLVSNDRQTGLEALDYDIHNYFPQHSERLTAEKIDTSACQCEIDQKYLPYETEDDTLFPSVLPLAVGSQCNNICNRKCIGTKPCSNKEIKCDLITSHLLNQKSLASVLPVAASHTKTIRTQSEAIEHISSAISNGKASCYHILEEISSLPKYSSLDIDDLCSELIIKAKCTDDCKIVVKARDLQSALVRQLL
Description: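 Universal 'all 10-mer' protein binding microarrays (Agilent AMADID 015681) probed with GST-tagged S. cerevisiae TFs (full-length or DBD) made by in vitro transcription/translation (PURExpress), about 100-200 nM. Bound TF was detected with fluorescent anti-GST. Each ungapped 8-mer (which stands for itself and its reverse complement) is scored by the PBM enrichment score (E-score), a modified Wilcoxon-Mann-Whitney statistic from -0.5 to +0.5, computed with the Universal PBM Analysis Suite. Scale: above 0.35 generally sequence-specific binding.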

Sequence	PBM E-score
ATTACGAG	0.0536
ATAGCTAG	-0.106
GTGACTCA	-0.0941
CTCTATAC	0.0205
GACAGCGC	0.14
AACCGCGT	0.122
CAGACCCA	-0.175
ATATACTA	0.259
AGTGTGGG	-0.0209
TTCGCGAA	0.343
ATGACTAC	-0.181
CGGCGCGC	0.258
AAGGGACG	-0.195
CACTAATC	0.262
CAAAAGCG	0.0683
CATTAGAA	0.11
CAATTCGC	0.322
ACTATAGT	0.293
CGCCGGCG	0.301
CATTGTAC	0.0995
GTATCTTA	0.287
TTAAACAA	-0.157
GATTACAA	0.294
ACAAACAC	0.262
ACACCAAC	-0.0461

Sequence	PBM E-score
GAATTCGC	-0.0565
ACGAAAAA	-0.045
GGTCGACC	0.263
ATGATTAC	0.192
CAGTATCA	0.0166
GAGTAACA	-0.00744
TACGGATA	0.116
AGCGCGGC	0.0398
AACCTTGA	0.0727
AGTTTTGG	0.127
GCGAGGCC	-0.113
CAACGCGA	0.157
AACCAAAC	-0.102
CGTTAGCC	0.0683
CGTAGTAC	-0.00804
ATCCTAAA	-0.12
CGTCGACG	0.103
ACACCGCC	0.0284
GGAGATCA	-0.0337
TATATTAA	0.326
ATAAGCCA	0.063
ATAATTTC	0.154
AGTAAGCC	0.156
ACTATTTG	0.101
CAGGGAAA	-0.054

Sequence	PBM E-score
CACCCGCC	0.0605
TGACGTCA	0.334
GTCTACGA	-0.0725
CTTCACGC	0.26
AATCGATC	0.215
CTAATCAA	0.238
CAGGTTCA	-0.134
CTGAGGCC	-0.0469
AATCTCCC	-0.277
GCTACATA	-0.00397
ACTTACAT	0.0914
AATATTAC	0.347
AGAGCGTG	-0.0848
AAAATAAT	0.314
CACGCTCA	0.261
ACGTAGGG	-0.284
ATTACATG	0.301
AGGCATTA	-0.16
GGCGCTTA	-0.0696
AACGGATG	-0.0154
CGTTGGAC	-0.137
AACGCTCA	-0.0578
CCCTTGGA	0.00683
GCAATTGA	0.118
CATAGCGA	0.051

Sequence	PBM E-score
CAGCTTCA	0.0676
CGCGCAGA	0.287
CACGTCTG	0.134
ATATATAA	0.32
AGATACAA	0.256
GCCCTAAA	-0.269
GGTGTTAA	0.0749
CCGTTAAC	0.0965
TACCGCGA	0.172
ATCCAACC	-0.0228
GCATTTAA	0.0157
AATCGTGC	0.276
TCCTCACA	-0.115
ACGGAAAA	0.24
AACAATAT	0.338
AATCGGAA	0.211
CTCGATTA	0.276
CCTCTGCG	-0.147
TATTACAA	0.152
AACACCAG	-0.0336
ATAAGCAC	0.208
AACCCGTG	-0.317
CAACCGCA	0.066
GTTAGTTA	0.155
ATTATCGG	0.0117

Sequence	PBM E-score
ATATGATA	0.285
ACGGCGCG	0.322
AAAAGTAT	0.0548
CCTGGTAG	-0.209
AAGCACAT	0.254
TCAGAGAA	-0.0244
ACTGCTTA	0.132
CAAACTAA	0.258
CCGAAGAA	0.00754
ATGAACGC	0.252
AAACCGCA	-0.213
GCTCATGA	0.0686
AAACACCA	-0.00879
TGTTGGAA	0.192
AGTACCTG	-0.0799
CCTATTAA	-0.00224
CGATCACA	0.204
ACACAACT	0.0775
AATTTGTA	0.196
CGCACTAC	0.0013
ACGAAAAG	0.0611
GGATGCAC	-0.0779
CATAGAGC	-0.22
CATCGCTC	-0.187
AGCAGCGG	-0.0904

Sequence	PBM E-score
CCAGCGTA	-0.0528
GTCTGCGA	0.0486
ACACCCTG	-0.133
GCACGTGA	0.0273
ATACTACC	0.0181
CGTACCAG	-0.0767
CAATTTCA	0.0182
AAATTACT	0.314
CTCCGGAC	0.00021
CTATTAGA	-0.057
CTTGTTAA	-0.0916
CCCTTGAC	-0.197
ACGAAAAC	0.259
ATTTCGAC	-0.0837
AAATTACA	0.191
TGCTAGCA	0.263
GATTAGAA	0.0793
CATCCGTC	-0.00289
CATTAGTC	0.217
CCGAAGCG	-0.22
AACGGATC	0.217
AGGGGTCA	-0.304
CTCCATAC	-0.104
AGCCATAT	-0.0728
GGGTAGAC	-0.191

Sequence	PBM E-score
TGCAGAAA	0.114
ACGCCTCT	-0.183
ATATAATA	0.261
TATGTGGA	0.146
GCTGATTA	0.378
ATGGCCAC	-0.21
GCTACTAA	0.0213
GGTATCCA	0.135
CATAGCGG	-0.142
ACATTAAA	0.11
ATTAATCA	0.436
CATTAGTA	0.304
TCTAATAA	0.0758
GTTTATAA	0.264
AATAGCGG	-0.0047
CCTAGGCA	-0.0995
CAATAATA	0.208
TCGTCTAA	-0.0389
TGTATAAA	0.028
GTACCATA	-0.158
ACCAAAAC	-0.0311
AAGCGCTT	0.421
